Compound activity: PubChem BioAssay, National Center for Advancing Translational Sciences (NCATS)
Sampled rows, rich in hits. Any-hit rate of the full collection: about 19%.
DT40 TDP1 no CPT: qHTS for Inhibitors of human tyrosyl-DNA phosphodiesterase 1 (TDP1): qHTS in cells in absence of CPT; DT40 Tdp1-/- hTDP1 cells, no CPT, ATP luminescence, 48 h; Potency, µM (top dose mostly 46.2 µM), hits mostly inhibitors; 420,000 compounds, 15% hits; further: nearly all actives have a fitted effect of over 55% in size
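A cellular qHTS used chicken DT40 cells lacking endogenous Tdp1 but carrying stably transfected human TDP1. Compounds were applied without camptothecin, and cell growth kinetics were judged by ATP-dependent luminescence after ≥48 hr.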
IL-1B inflam inh: inhibitors of inflammasome signaling (IL-1 beta secretion). THP-1 LPS/ATP IL-1B secretion, AlphaLISA, 16 h; stronger effect = lower value. 360,000 compounds, 4.7% hits. activity change, % at 57.5 µM; in the data active means activity change below about -50%; inconclusive means mostly about -30% to -49%
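Secreted IL-1B measured by AlphaLISA bead assay after 16 h compound exposure of THP-1 cells; compounds (final up to 57.5 uM) added 1 h before LPS (250 ng/mL) and ATP (1.25 mM) stimulation; lower signal means less secretion.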
TGFb SMAD3 inh: TGF-b pathway inhibition | HepG2 CAGA-GFP TGF-b/SMAD3 reporter, GFP fluorescence, 18 h; TGF-beta stimulated, 500 pg/mL final | Potency, µM (top dose mostly 46.1 µM), usual class: inhibitors | 410,000 compounds, 1.2% hits; further: nearly all actives have a fitted effect of over 65% in size
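TGF-beta reporter screen: HEPG2 CAGA-GFP, 1% FBS, 500 pg/mL TGF-beta final, 18 h; per-cell GFP summed per well; curves fitted and categorized by class.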
TDP1 block: inhibitors of human tyrosyl-DNA phosphodiesterase TDP1. Q9NUW8. recombinant TDP1, AlphaScreen DNA substrate cleavage. Potency, µM (highest dose often 130 µM), usual class: inhibitors. 350,000 compounds, 0.28% hits; further: nearly all actives have a fitted effect of over 40% in size
Target sequence (Q9NUW8 whole entry, looked up): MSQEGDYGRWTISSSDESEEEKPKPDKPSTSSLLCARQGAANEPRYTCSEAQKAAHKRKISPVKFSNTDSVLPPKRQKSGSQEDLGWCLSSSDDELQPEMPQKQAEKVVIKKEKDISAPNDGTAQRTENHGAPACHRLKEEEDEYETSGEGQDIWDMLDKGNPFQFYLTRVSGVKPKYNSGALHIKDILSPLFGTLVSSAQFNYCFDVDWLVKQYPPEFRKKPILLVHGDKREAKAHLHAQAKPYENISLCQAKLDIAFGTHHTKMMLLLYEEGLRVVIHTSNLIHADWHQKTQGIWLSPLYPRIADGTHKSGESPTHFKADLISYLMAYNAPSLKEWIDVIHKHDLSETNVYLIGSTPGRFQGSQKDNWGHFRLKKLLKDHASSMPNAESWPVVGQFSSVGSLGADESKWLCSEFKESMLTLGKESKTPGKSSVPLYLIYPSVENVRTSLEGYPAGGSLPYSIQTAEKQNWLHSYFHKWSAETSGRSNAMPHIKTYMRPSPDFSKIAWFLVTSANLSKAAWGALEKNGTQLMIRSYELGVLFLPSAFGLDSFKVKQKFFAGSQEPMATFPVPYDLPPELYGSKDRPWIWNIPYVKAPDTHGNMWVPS
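Steps: enzyme plus compound, 15 min RT; add biotin/phosphotyrosine-FITC oligonucleotide (15 nM final), react 5 min; add donor/acceptor beads (10 ug/ml final), 10 min; read AlphaScreen. Tdp1 at 1 nM final.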
DT40 TDP1 CPT: growth inhibition of DT40 Tdp1-/-;hTDP1 cells with camptothecin (screen for TDP1 inhibitors). AID 686979. chicken DT40 Tdp1-/-;hTDP1 cells + 20 nM CPT, ATP luminescence, 48 h. 420,000 compounds, 12% hits. Potency, µM (titrated, usually from 46.2 µM), actives largely listed as inhibitors; further: nearly all actives have a fitted effect of over 55% in size
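Chicken DT40 Tdp1-/- cells complemented with human TDP1, 400 cells/well, exposed to compounds plus 20 nM camptothecin for at least 48 h at 37 C; viability read as ATP content by CellTiter-Glo luminescence.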
HepG2 tox: counter-screen for TGF-b inhibitors: cytotoxicity in HepG2 cells | HepG2 CAGA-GFP viability, ATP luminescence, 18 h | Potency, µM (doses to about 46.1 µM), actives largely listed as cytotoxic | 410,000 compounds, 0.76% hits | AID 588856
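CellTiter-Glo luminescence gave cytotoxicity after 18 hours at 37 degrees C. The cells were HepG2 CAGA-GFP in 1% FBS DMEM, stimulated with 500 pg/mL TGF-beta after compound addition. %Activity was normalised to no-cell wells (complete cell-killing) and DMSO (no toxicity), and curves were fitted and classified.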
Numbers stand for hits; 0 = inactive; ? = inconclusive; - = no result shown; [ ] = dose if it differs, or a comment. Unless noted, the call rests on the fitted dose curve; in most records, active means well fitted curve in the direction sought with a large enough effect; inconclusive means small, poorly fitted or top-dose-only effect, or another doubt; inactive means no such curve, though single readings can be large; an effect the other way counts as inactive or inconclusive.

SMILES	DT40 TDP1 no CPT	IL-1B inflam inh	TGFb SMAD3 inh	TDP1 block	DT40 TDP1 CPT	HepG2 tox
O=[N+]([O-])c1c(NCc2ccco2)ncnc1NCc1ccco1	0	0	0	-	0	0
Cc1onc(-c2ccccc2Cl)c1C(=O)NCc1nc(-c2ccc(C(F)(F)F)cc2)no1	15µM	-76	?	0	?	0
CCN(CC)CCCN(Cc1cc2cc(OC)ccc2[nH]c1=O)C(=O)Nc1ccccc1	?	0	0	-	?	0
COc1ccc(Br)cc1CNC(=O)CCSCc1ccc(Cl)cc1	26µM	-	0	0	?	0
CC(=O)Oc1cc(OC(C)=O)c2c(c1)OC(c1ccc(OC(C)=O)c(OC(C)=O)c1)C(OC(C)=O)C2 (stereo not drawn)	?	-	-	0	?	-
CCOC(=O)C(=O)Cc1cccnn1	0	0	0	-	0	0
O=C(NC(c1ccccc1)c1ccc2ccccc2n1)C1CCN(Cc2cccc(C(F)(F)F)c2)CC1 (stereo not drawn)	6.51µM	?	?	-	7.31µM	0
Cc1nn2c(C)c(C(=O)NC(C)c3ccccc3)cnc2c1-c1ccc(F)cc1 (stereo not drawn)	?	-	0	0	0	0
CC1=NN(C(N)=S)C(=O)C1N=Nc1ccc(C)cc1C (stereo not drawn)	-	-	-	0	-	-
CCCNC(=O)c1cc2c(c(-c3cccc(-c4ccc(F)cc4)c3)n1)[C@H](CCO)N(S(=O)C(C)(C)C)C2 (stereo partly drawn)	23µM	?	?	-	?	0
COC(=O)N1CCCc2cc(S(=O)(=O)N3CCN(c4ccccc4)CC3)ccc21	-	-	0	0	-	0
COc1ccc(/C=C/C(=O)Nc2ccc(N3CCOCC3)cc2)cc1	?	0	0	0	0	0
CCCCC(=O)Nc1ccc(NCc2ccc(C)s2)cc1	3.7µM	0	0	-	?	0
Cc1nn(-c2ccccc2)c(NC(=O)NS(=O)(=O)c2ccc(Cl)cc2)c1C#N	-	-	-	0	-	-
Cc1nc(CNS(=O)(=O)c2ccc3c(c2)CCCC3)cs1	?	0	0	0	16.4µM	0
CCCCC1=CC2=C(c3ccco3)C(=O)C(C)(OC(=O)c3ccc(OC)cc3)C(=O)C2=CN1Cc1ccccc1 (stereo not drawn)	4.6µM	0	?	0[12.3 µM]	5.2µM	0
CCOc1cc(NC(=O)C2CCCCC2)c(OCC)cc1NC(=O)c1ccco1	?	0	?	0	7.3µM	0
COc1ccc(C(=O)C(C)Oc2cccc(NC(=O)c3cccc([N+](=O)[O-])c3)c2)cc1 (stereo not drawn)	20.6µM	0	0	0	?	0
O=[N+]([O-])c1ccccc1-c1ccc(/C=N/n2cnnc2)o1	0	0	0	0	0	0
CN(C)S(=O)(=O)c1ccc(S(=O)(=O)Nc2ccc3c(c2)oc2ccccc23)cc1	?	0	11µM	0	0	0
COc1ccc(-n2nnnc2C(c2cc3ccccc3o2)N2CCN(C/C=C/c3ccccc3)CC2)cc1 (stereo not drawn)	15µM	0	0	-	23µM	0
CC1CC=CC2C1C(=O)N(Cc1ccccc1)C2c1ccc(-c2ccc(N(C)C)cc2)cc1F (stereo not drawn)	-	-	0	0	-	0
O=C(N[C@@H](Cc1ccccc1)C(=O)N1CCN(S(=O)(=O)c2ccc(F)cc2)CC1)c1ccco1	21µM	0	0	0	15µM	0
CN(C(=O)c1cccc(Nc2ccc(-c3ccc4c(c3)OCCO4)nn2)c1)C1CCCCC1	23µM	0	0	0	23µM	0
CC(=NO)c1ccc2c(c1)C(=NO)c1ccccc1-2	20.6µM	0	0	-	16.4µM	0
SMILES	DT40 TDP1 no CPT	IL-1B inflam inh	TGFb SMAD3 inh	TDP1 block	DT40 TDP1 CPT	HepG2 tox
CC1CCc2nc(NC(=O)CCSc3ccccc3)sc2C1 (stereo not drawn)	0	0	0	0	0	0
COc1ccc(-c2ccc(SCC(=O)c3ccccc3)nn2)cc1OC	13µM	0	0	0	?	0
COc1ccc(NC(=O)C2=C(C)Nc3nc(CCCO)nn3C2c2ccc(O)cc2)cc1 (stereo not drawn)	0	-	0	0	0	0
CCOC(=O)C1(Cc2cccc(OC)c2)CCN(Cc2cccc3c2OCO3)CC1	18µM	0	0	0	?	0
Cn1c(-c2ccccc2)c(C=O)c2ccccc21	0	0	0	0	0	0
CCCCN(C(=O)CCCSc1nc2ccccc2[nH]1)c1c(N)n(Cc2ccccc2)c(=O)[nH]c1=O	0	-90	0	0	0	0
CC(C)(C)c1ccc(C(=O)NC(=S)NNC(=O)COc2ccccc2)cc1	16µM	0	0	0	13µM	0
Cn1cc(-c2cc3n(n2)CCC(=O)N3CC(=O)NCc2ccc(Cl)cc2)c2ccccc21	0	-	0	0	0	0
Cc1c(OCC(=O)C(C)(C)C)ccc2c(-c3ccccc3)cc(=O)oc12	16µM	-64	?	-	?	0
Cc1cc(C)c2nc(NC(=O)c3ccc(S(=O)(=O)N4CCc5ccccc54)cc3)sc2c1	0	-	0	0	0	0
Cc1ccc(CNC(=O)C(=O)NCC2OCCN2S(=O)(=O)c2ccc3c(c2)OCCO3)cc1 (stereo not drawn)	0	0	0	0	25.9µM	0
Cc1c(C(=O)NCCN2CCC(c3ccccc3)CC2)cnn1-c1nccc(-c2cccs2)n1	?	-	-	-	0[9.04 µM]	-
O=C1CC(NS(=O)(=O)c2ccc([N+](=O)[O-])cc2)CN1c1ccc(Cl)cc1 (stereo not drawn)	16µM	0	0	-	?	0
COc1ccc(-c2nc3ccccc3n3c(-c4ccccc4)c4c(=O)n(C)c(=O)n(C)c4c23)cc1OC	?	-	0	0	0	0
c1ccc(CC[C@@H]2CC[C@@H](CCc3ccccc3)N2)cc1	18µM	0	0	0	12µM	0
O=C(NCc1cccs1)C1CCN(C(=O)N2CCOc3ccccc32)CC1	0	-	0	0	0	0
O=C(/C=C/c1ccc([N+](=O)[O-])cc1)N(c1ccccn1)C1CCCCC1	?	0	?	0	?	0
CCN1CCN(c2cc(C)c3cc(NC(=O)Cc4ccccc4OC)ccc3n2)CC1	0	0	0	0	0	0
N#CC(C#N)=Cc1ccc(NC(=O)c2ccc(Br)cc2)cc1	16µM	?	0	-	21µM	0
COc1ccc(CCNc2ncnc3sc(C(=O)N4CCCCC4)c(C)c23)cc1OC	18µM	-	-	-	0[9.04 µM]	-
Nc1ccc(S(=O)(=O)N2CCCC2C(=O)O)cc1 (stereo not drawn)	0	0	0	0	0	0
CCOC(=O)c1ccc(NC(=O)CC(C)n2nc(C)cc2C)cc1 (stereo not drawn)	?	-	0	0	?	0
CCCCOc1ccc(C2=CSC3=NCCN23)cc1[N+](=O)[O-]	29µM	0	0	-	?	0
CCC(=O)Nc1cccc(NC(=S)NC(=O)c2cccc(C)c2)c1	?	0	?	0	?	0
O=C(Nc1ccc(C(F)(F)F)cc1)c1ccccc1	0	0	?	0	0	0
